The full ranking holds about 140,000 sequences; the median of “enrichment ratio after two sorts for PhoP signalling” is about 0, and the highest 2% start at about 11. The entries come from a sample that favours the highest values as a whole.
B1: PhoQ; a variant is named by its letters at X, in order, P23837 (parent)
chain: MKKLLRLFFPLSLRVRFLLATAAVVLVLSLAYGMVALIGYSVSFDKTTFRLLRGESNLFYTLAKWENNKLHVELPENIDKQSPTMTLIYDENGQLLWAQRDVPWLMKMIQPDWLKSNGFHEIEADVNDTSLLLSGDHSIQQQLQEVREDDDDAEMTHSVAVNVYPATSRMPKLTIVVVDTIPVELKSSYMVWSWFIYVLSANLLLVIPLLWVAAWWSLRPIEALAKEVRELEEHNRELLNPATTRELTSLVRNLNRLLKSERERYDKYRTTLTDLTHSLKTPLXXLQXXLRSLRSEKMSVSDAEPVMLEQISRISQQIGYYLHRASMRGGTLLSRELHPVAPLLDNLTSALNKVYQRKGVNISLDISPEISFVGEQNDFVEVMGNVLDNACKYCLEFVEISARQTDEHLYIVVEDDGPGIPLSKREVIFDRGQRVDTLRPGQGVGLAVAREITEQYEGKIVAGESMLGGARMEVIFGRQHSAPKDE

Variants of: B1
Test: enrichment ratio after two sorts for PhoP signalling (ratio (wild type AVST 3.29)); higher = more functional
Conditions: with PhoP (E. coli)

| Variant | enrichment ratio |
| --- | --- |
| KSLG | ≤ 0.25 |
| YYHP | ≤ 0.25 |
| DLTQ | ≤ 0.25 |
| ANPT | ≤ 0.25 |
| IGMM | 18.5 |
| IQMM | ≤ 0.25 |
| IPMM | ≤ 0.25 |
| HIMM | ≤ 0.25 |
| ITMM | 17.7 |
| VHMM | ≤ 0.25 |
| VAMM | 12.8 |
| GAMM | 14.4 |
| IGWM | ≤ 0.25 |
| TAMM | 2.2 |
| IGGM | ≤ 0.25 |
| VLMM | ≤ 0.25 |
| MRMA | ≤ 0.25 |
| HQRH | ≤ 0.25 |
| GEDN | ≤ 0.25 |
| YNEG | ≤ 0.25 |
| KEMR | ≤ 0.25 |
| WIRK | ≤ 0.25 |
| EEFA | ≤ 0.25 |
| YYMT | ≤ 0.25 |
| TQCW | 0.964 |
| PSYG | ≤ 0.25 |

| Variant | enrichment ratio |
| --- | --- |
| EPIL | ≤ 0.25 |
| IAMM | 13.5 |
| LLMM | ≤ 0.25 |
| LAMM | 14.3 |
| LTMM | 2.28 |
| KAMM | ≤ 0.25 |
| ISMM | 5.78 |
| MTSV | 0.634 |
| AHSV | ≤ 0.25 |
| AESV | 14.8 |
| MDSV | ≤ 0.25 |
| QPSV | ≤ 0.25 |
| QRSV | ≤ 0.25 |
| ARSV | ≤ 0.25 |
| NESV | ≤ 0.25 |
| MESV | 24.5 |
| MKSV | ≤ 0.25 |
| QESV | 29.9 |
| IESV | ≤ 0.25 |
| TESV | 26.1 |
| IVVM | ≤ 0.25 |
| GAFT | ≤ 0.25 |
| TQPA | ≤ 0.25 |
| WQTI | ≤ 0.25 |
| MSAY | 7.95 |
| NSEQ | ≤ 0.25 |

| Variant | enrichment ratio |
| --- | --- |
| FQMY | ≤ 0.25 |
| TQMY | 12.5 |
| TQME | 17.2 |
| NQMY | ≤ 0.25 |
| IQME | ≤ 0.25 |
| WQME | ≤ 0.25 |
| KHFI | ≤ 0.25 |
| MHHY | ≤ 0.25 |
| RLFV | ≤ 0.25 |
| AWVF | ≤ 0.25 |
| ACVF | 11.9 |
| ATVF | 16.1 |
| ALVF | 0.451 |
| ACHF | ≤ 0.25 |
| YTVF | 0.29 |
| LWTN | ≤ 0.25 |
| FKQC | ≤ 0.25 |
| IVWE | ≤ 0.25 |
| GEIV | 8.51 |
| GNIY | ≤ 0.25 |
| GEIY | 23 |
| GEIS | 20.8 |
| GERC | ≤ 0.25 |
| GEFC | ≤ 0.25 |
| GEIC | 45.3 |
| GGIY | 2.45 |

| Variant | enrichment ratio |
| --- | --- |
| GNIS | 5.86 |
| IKLA | ≤ 0.25 |
| LNNT | ≤ 0.25 |
| FNGW | ≤ 0.25 |
| YVPF | ≤ 0.25 |
| LTCT | ≤ 0.25 |
| FKRE | ≤ 0.25 |
| TTCA | 9.39 |
| LPWS | ≤ 0.25 |
| GDTH | ≤ 0.25 |
| LVNA | ≤ 0.25 |
| HQNP | ≤ 0.25 |
| AIAT | 19.3 |
| MEMT | ≤ 0.25 |
| ANMT | 12.2 |
| AQMI | ≤ 0.25 |
| TKMT | 6.64 |
| KKAT | ≤ 0.25 |
| AQMT | 23.8 |
| AKAT | 3.68 |
| ANKK | ≤ 0.25 |
| AKMT | 52.1 |
| ANKA | ≤ 0.25 |
| NQMT | ≤ 0.25 |
| FGIN | ≤ 0.25 |
| RFYE | ≤ 0.25 |

| Variant | enrichment ratio |
| --- | --- |
| FYWY | ≤ 0.25 |
| ITNK | ≤ 0.25 |
| QYEG | ≤ 0.25 |
| HPNG | ≤ 0.25 |
| WHVS | ≤ 0.25 |
| TMMI | 0.351 |
| WHFQ | 1.98 |
| DQQP | ≤ 0.25 |
| FHPL | ≤ 0.25 |
| LVAW | 0.304 |
| AKAR | ≤ 0.25 |
| VHMT | ≤ 0.25 |
| KKAR | ≤ 0.25 |
| ATMT | ≤ 0.25 |
| AIAR | 19.7 |
| AIMT | 22.8 |
| SVWQ | ≤ 0.25 |
| KVQS | ≤ 0.25 |
| GTFM | ≤ 0.25 |
| MAFM | 14.7 |
| MTFM | 17.1 |
| NAFM | ≤ 0.25 |
| MIGM | 2.52 |
| KAFM | ≤ 0.25 |
| MIFM | 15.8 |
| MKFM | ≤ 0.25 |

| Variant | enrichment ratio |
| --- | --- |
| YTFM | ≤ 0.25 |
| DKSF | ≤ 0.25 |
| TGQA | 3.89 |
| FELW | ≤ 0.25 |
| SMWH | ≤ 0.25 |
| SMMN | 19.5 |
| SMMV | 17.9 |
| SMPV | ≤ 0.25 |
| SMKH | ≤ 0.25 |
| SMQH | 14.9 |
| SMTH | 4.57 |
| SMNL | 2.56 |
| SMIV | ≤ 0.25 |
| SMGH | 1.91 |
| SMMH | 15.6 |
| SMQN | ≤ 0.25 |
| NSPY | ≤ 0.25 |
| PHRW | ≤ 0.25 |
| NLYI | ≤ 0.25 |
| HIPQ | ≤ 0.25 |
| SEHH | ≤ 0.25 |
| NIQH | ≤ 0.25 |
| NTWT | ≤ 0.25 |

Source: a collection of fitness landscapes (doi:10.1126/science.1257360)
